PubChem BioAssay AID393 (SGCOxCompounds, 2006)
Activity calls are given as the source filed them. The rule behind the calls is not given here.

What follows are compounds tested against Serine/threonine-protein kinase pim-1 (Homo sapiens) (UniProt P11309) (assay: compound-induced PIM1 thermal stabilization – biophysical, human, melting temperature shift (AID 393)). Details: Thermal shift assay, stronger effect = higher value; at 10 µM, protein 2 µM, buffer 10 mM PIPES, pH 6.5, NaCl 150 mM unless noted.
Sequence of Serine/threonine-protein kinase pim-1 (Homo sapiens) (P11309 whole entry, looked up): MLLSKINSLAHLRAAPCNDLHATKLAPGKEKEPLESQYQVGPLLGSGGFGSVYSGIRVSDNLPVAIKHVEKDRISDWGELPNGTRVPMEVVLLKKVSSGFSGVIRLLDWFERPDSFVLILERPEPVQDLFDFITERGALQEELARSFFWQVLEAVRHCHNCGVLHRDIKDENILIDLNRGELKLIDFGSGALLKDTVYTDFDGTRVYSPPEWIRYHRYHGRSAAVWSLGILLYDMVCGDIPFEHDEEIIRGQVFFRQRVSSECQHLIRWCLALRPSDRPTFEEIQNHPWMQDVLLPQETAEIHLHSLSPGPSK

Tm shift, active:
Cc1cc(O)c2c(c1)C(=O)c1cc(O)cc(O)c1C2=O 6.3 Celsius [at 10 µM, protein 2 µM, buffer 10 mM Na Citrate, pH 6.5, NaCl 150 mM]
Cn1cc(C2=C(c3c4n(c5ccccc35)CCC(CN)C4)C(=O)NC2=O)c2ccccc21 (centres undefined) 5.8 Celsius [at 10 µM, protein 2 µM, buffer 10 mM Na Citrate, pH 6.5, NaCl 150 mM]
Fc1cccc(-c2cnc3ccc(NC4CCOCC4)nn23)c1 6.94 Celsius
CC(=O)Nc1cccc(-c2cnc3ccc(NC4CCOCC4)nn23)c1 3.48 Celsius
